The panel holds about 83,000 compounds, 20% with a hit somewhere; the sample as a whole holds those more often.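 Treatment: one concentration, 48 hours, 96-well format. Scoring: percent growth, with anything below 10 considered active.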 Values without a mark were called inactive. Active and inactive are the calls of the source.
These compounds were tested on SK-OV-3 ovarian (assay: NCI-60 one-dose screen, 48 h (100 = growth as untreated, 0 = no growth, -100 = all killed)). Details: 10 µM unless noted.

Row | SMILES | growth
1 | Nc1cc2ccccc2c(=O)n1NC(=O)c1ccccc1 | 93.5%
2 | Cn1cc(-c2cc(N)n3nc(-c4c[nH]c5ccccc45)cc3n2)c2cc(Cl)ccc21 | -61.4% (active)
3 | O=C(NC(=S)N1CCN(c2ncnc3c2cnn3-c2ccccc2)CC1)c1ccc(Br)cc1 | 57%
4 | O=C(N/N=C/c1ccc(B(O)O)s1)c1[nH]c2ccc(Br)cc2c1-c1ccccc1 | -86.7% (active)

These compounds were tested on IGROV1 ovarian in the same assay as above. Details: 10 µM unless noted.

Row | SMILES | growth
5 | CCCCNc1ccc2c3c(cccc13)C(=O)N(c1cccc(-c3nn(-c4ccccc4)cc3-c3nc4ccccc4s3)c1)C2=O | 98.4%
6 | COc1ccc(-c2cc(-c3cc(OC)c(OC)c(OC)c3)[nH]c(=O)c2C#N)cc1 | 36.7%
7 | COc1cc(C2CC(c3ccc(Cl)cc3)=Nc3c(N)nc(N)nc3N2)ccc1Oc1nc(Nc2ccc(F)cc2)nc(N(C)C)n1 (configuration not stated) | 34%
8 | O=C(O)CC1S/C(=N/N=C/c2nc3ccccc3s2)NC1=O (configuration not stated) | 103%
9 | Cc1ccc(S(=O)(=O)N(CCn2ccnc2[N+](=O)[O-])CCn2ccnc2[N+](=O)[O-])cc1 | 109%
10 | N#CCc1nnc(NC(=O)c2ccc(-n3c(=O)[nH]c4ccccc4c3=O)cc2)s1 | 105%
11 | O=C(N/N=C/c1ccc(Br)o1)c1[nH]c2ccc(Br)cc2c1-c1ccccc1 | 5.42% (active)
12 | COc1ccc(N=Nc2c(N)nn3c(-c4ccc([N+](=O)[O-])cc4)ccnc23)cc1 | 104%
13 | Cn1cc(-c2cc(N)n3nc(-c4c[nH]c5ccc(Cl)cc45)cc3n2)c2cc(Br)cnc21 | -49.3% (active)
14 | CN1C(=O)C2(C(C#N)=C(c3ccc(Cl)cc3)Nc3c2c(-c2ccccc2)nn3-c2ccccc2)c2ccccc21 (configuration not stated) | 98%
15 | Cc1nn(-c2ccccc2)c2nc(C)n(C(=O)N/N=C/c3ccccc3)c(=O)c12 | 97.6%
16 | CN1CCN(CCS(=O)(=O)Nc2cc(-c3ccc4ncnc(Nc5ccc(F)c(Cl)c5)c4c3)cnc2Cl)CC1 | -34.8% (active)
17 | COc1cc(C2CC(c3ccc(C(F)(F)F)cc3)=Nc3c(N)nc(N)nc3N2)ccc1Oc1nc(Nc2ccc(F)cc2)nc(N(C)C)n1 (configuration not stated) | 39.8%
18 | COc1ccc2[nH]c(=O)c(CSc3ccccc3Nc3nccc(-c4ccc5c(c4)OCO5)n3)cc2c1 | 87.4%
19 | Cc1cc(=O)oc2cc(OCC(O)CNN3C(=O)c4cccc5c(N6CCN(C)CC6)ccc(c45)C3=O)ccc12 (configuration not stated) | 109%
20 | CC[C@]12C=CCN3CC[C@]4(C(=C(C(=O)OC)C1)Nc1cc(OC)c([C@@H]5[C@H]6O[C@H]6[C@@]6(CC)CC(C(=O)OC)=C7Nc8cc(OC)ccc8[C@@]78CCN5[C@@H]68)cc14)[C@@H]32 | 64%
21 | C#CCCCNCCNc1ccnc2cc(Cl)ccc12 | 84.6%
22 | CCOC(=O)/C(F)=C/C1CC1C(c1ccccc1)c1ccccc1 (configuration not stated) | 90.8%
23 | S=C(NCCc1ccccc1)Nc1ccc(OCc2nc3ccc(Cl)cc3[nH]2)cc1 | 31.4%

Row | SMILES | growth
24 | Cc1ccc(C(=O)C[n+]2cccc3c4ccccc4ccc32)cc1 | 30.9%
25 | CCCn1c(NC(=O)c2cccc(C(N)=O)c2)nc2cc(CN3CCCCC3)ccc21 | 88.5%
26 | CCC(=O)c1c2c(c3ccc4c5ccccc5ccc4n13)C(=O)c1ccccc1C2=O | 75.6%
27 | O=C1/C(=C/c2cnc(-c3ccccc3)s2)SC(=S)N1Cc1ccc2c(c1)OCO2 | 64.2%
28 | O=c1[nH]c2ccccc2cc1COc1ccc(Nc2nccc(-c3ccc(Cl)cc3)n2)cc1 | 102%
29 | O=C(/C=C1\C(=O)N(Cc2ccccc2)c2ccccc21)c1cc2ccccc2oc1=O | 67.4%
30 | COc1ccc(NC(=O)Cn2c(/C=C/c3cccc(Br)c3)nc3ccccc3c2=O)cc1 | 49.8%
31 | O=c1ccc(Cn2c(C(F)(F)F)cc3c(Cl)ncnc32)c[nH]1 | -67.4% (active)
32 | CCCCC[C@@H]1C/C=C(\C)[C@@H](O)C(C)(C)C(=O)[C@@H](C)/C=C(\C)[C@@H]2C[C@H](O)C[C@](O)(CC(=O)O1)O2 | 58.5%
33 | COc1cc(NC(=O)CSc2nnc(-c3ccc(-c4nc5ccc(Cl)cc5[nH]4)cc3)o2)cc(OC)c1OC | 52.7%
34 | Cc1ccc(C2CC(c3ccc(S(=O)(=O)NCCNc4nc(N(C)C)nc(N5CCOCC5)n4)cc3)=Nc3c(N)nc(N)nc3N2)cc1 (configuration not stated) | 50.2%
35 | CCCCNC(=S)Nc1ccc(OCc2nc3ccc(Cl)cc3[nH]2)cc1 | 12.9%
36 | Nc1nn2c(-c3cc4cc(Br)ccc4oc3=O)ccnc2c1N=Nc1ccc(S(N)(=O)=O)cc1 | 93.1%
37 | OCCn1cc(-c2nc3ccc4[nH]ncc4c3c3c2CCCC3)cn1 | 52%
38 | CN(C)CCCc1ccc(Nc2cnn(C)c(=O)c2Cl)cc1 | 104%
39 | Nc1cc2ccccc2c(=O)n1NC(=O)c1ccccc1 | 90.2%
40 | Cn1cc(-c2cc(N)n3nc(-c4c[nH]c5ccccc45)cc3n2)c2cc(Cl)ccc21 | -65.5% (active)
41 | O=C(NC(=S)N1CCN(c2ncnc3c2cnn3-c2ccccc2)CC1)c1ccc(Br)cc1 | 72.1%
42 | O=C(N/N=C/c1ccc(B(O)O)s1)c1[nH]c2ccc(Br)cc2c1-c1ccccc1 | -74.8% (active)
